In article PMC4336329 (PLoS ONE, 2015):
The campaign covered roughly 310,000 compounds. About 14,000 (4.5%) showed an effect of 50% or more. The effect is printed as a negative number. Shown is part of a subset that was picked to be rich in strong results.

molecular target: human ether-à-go-go-related gene (hERG) potassium channel (human, UniProt Q12809); experiment: primary screen, population patch clamp on CHO cells stably expressing hERG; higher = less effect of the substance
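Further: peak tail current of the secondary pulse compared with the same well before compound.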

Chain of human ether-à-go-go-related gene (hERG) potassium channel (Q12809 whole entry, looked up): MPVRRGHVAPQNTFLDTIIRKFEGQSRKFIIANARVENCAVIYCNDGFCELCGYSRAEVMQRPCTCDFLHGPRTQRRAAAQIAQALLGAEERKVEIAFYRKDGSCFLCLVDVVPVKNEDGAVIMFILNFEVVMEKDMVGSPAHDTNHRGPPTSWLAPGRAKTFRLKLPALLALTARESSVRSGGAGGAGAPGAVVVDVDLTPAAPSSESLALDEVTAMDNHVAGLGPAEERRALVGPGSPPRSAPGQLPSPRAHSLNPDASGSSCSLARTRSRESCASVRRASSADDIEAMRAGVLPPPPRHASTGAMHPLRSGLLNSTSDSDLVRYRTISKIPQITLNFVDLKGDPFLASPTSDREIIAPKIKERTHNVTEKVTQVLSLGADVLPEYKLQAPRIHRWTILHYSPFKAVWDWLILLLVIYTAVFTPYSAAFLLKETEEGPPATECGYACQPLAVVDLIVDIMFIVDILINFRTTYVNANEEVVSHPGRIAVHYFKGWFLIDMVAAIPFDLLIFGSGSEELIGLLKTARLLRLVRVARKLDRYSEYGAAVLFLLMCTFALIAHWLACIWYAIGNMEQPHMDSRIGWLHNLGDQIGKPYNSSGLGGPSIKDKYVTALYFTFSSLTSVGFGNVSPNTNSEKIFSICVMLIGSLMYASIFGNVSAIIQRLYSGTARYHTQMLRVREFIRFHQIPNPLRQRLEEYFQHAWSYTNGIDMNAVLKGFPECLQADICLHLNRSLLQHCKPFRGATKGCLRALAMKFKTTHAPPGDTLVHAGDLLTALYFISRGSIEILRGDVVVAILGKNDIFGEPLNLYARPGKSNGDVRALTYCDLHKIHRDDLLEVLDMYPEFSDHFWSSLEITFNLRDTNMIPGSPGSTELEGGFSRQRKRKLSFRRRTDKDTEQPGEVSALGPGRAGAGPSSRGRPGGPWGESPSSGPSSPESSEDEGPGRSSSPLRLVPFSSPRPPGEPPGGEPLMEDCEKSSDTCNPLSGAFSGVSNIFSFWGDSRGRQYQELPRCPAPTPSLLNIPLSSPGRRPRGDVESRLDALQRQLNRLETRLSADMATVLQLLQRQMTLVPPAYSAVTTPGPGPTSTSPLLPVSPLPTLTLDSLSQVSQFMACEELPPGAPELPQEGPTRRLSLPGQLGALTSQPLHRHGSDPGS

| Structure (SMILES) | hERG current change (%, negative = inhibition) at 10uM [%] |
| --- | --- |
| COc1ccccc1CC(=O)N(CCC1=CCCCC1)c1c(N)n(Cc2ccccc2)c(=O)[nH]c1=O | -12 |
| CCCC(=O)c1ccc(-c2ccccc2)cc1 | -4.95 |
| C=CCNC(=O)c1c(N)n(-c2cccc(S(N)(=O)=O)c2)c2nc3ccccc3nc12 | -4.04 |
| N#C/C(N)=C(/C#N)N=Cc1cccc(Cl)c1 | 4.99 |
| CCN1C(=NCCOC)N[C@@H](c2cccs2)C(C(=O)OC)=C1C | -5.96 |
| O=C(N[C@@H](Cc1ccccc1)c1nc2ccccc2[nH]1)c1cc([N+](=O)[O-])ccc1Cl | -28 |
| Cc1ccc(NC(=S)N/N=C2\CC(C)(C)Oc3ccc(O)cc32)cc1 | 12 |
| CCN(CC)CCCNC(=O)c1ccc(OCC(=O)Nc2ccccc2C(F)(F)F)c(OC)c1 | -70.5 |
| O=C(COC(=O)C1CC1)Nc1ncc(Cl)cc1Cl | 8.23 |
| COc1ccc(C(=O)c2nc3ccccc3n2C(C)C)cc1OC | -16.5 |
| O=C1COc2ccc(C(=O)COC(=O)CNC(=O)c3ccccc3)cc2N1 | -4.81 |
| O=C(OC(C(=O)c1c[nH]c2ccccc12)c1ccccc1)c1cnccn1 (centres unmarked) | 1.77 |
| O=C(C1CCCN(c2ncnc3c2nc2n3CCCCC2)C1)N1CCN(c2ccccc2)CC1 (centres unmarked) | -74 |
| CCOc1cccc(N2C(=O)CC(N3CCN(c4nc5ccccc5s4)CC3)C2=O)c1 (centres unmarked) | 5.09 |
| COc1ccc(CCNC(=O)C(C)n2nc(C)c3c(C)n(-c4ccc(C)cc4)nc3c2=O)c(OC)c1 (centres unmarked) | -58.6 |
| CC1CC(C)CN(C(=O)c2ccc(Br)c(S(=O)(=O)N3CCOCC3)c2)C1 (centres unmarked) | -26.6 |
| Cc1cc(C)nc(SCc2nnc(SCc3ccc([N+](=O)[O-])cc3)n2Cc2ccco2)n1 | -80.6 |
| Cc1cc(=O)oc(C)c1C(=O)NCCNC(=O)c1c(C)cc(=O)oc1C | 3.85 |
| Cc1ccc(C)c(OCCC(=O)NNC(=O)Cn2nc(C)cc2C)c1 | 21.8 |
| CCc1ccc(CN2CCN(C(=O)c3ccco3)CC2)cc1.O=C(O)C(=O)O | -23.8 |
| Cc1ccc(Nc2nc(N)nc(CN3CCN(Cc4ccc5c(c4)OCO5)CC3)n2)cc1 | -73.3 |
| CCN(Cc1ccccc1)S(=O)(=O)c1ccc2c(c1)NC(=O)CS2 | -44.5 |
| COc1ccc(/C=C/c2cc(-c3ccc(C)cc3)o[n+]2C)cc1.F[B-](F)(F)F | -77.1 |
| CN1CCN(CC/C=C2\c3ccccc3Sc3ccc(S(=O)(=O)N(C)C)cc32)CC1 | -58 |
| Cn1c(N2CCN(C(=O)NCc3ccccc3)CC2)nc2ccccc21 | -60 |
| COc1ccc2cc3cc(C(=O)NCCC(C)C)oc3nc2c1 | 6.93 |
| COCCCNCCCOc1ccc(C)cc1Br.O=C(O)C(=O)O | -30.7 |

| Structure (SMILES) | hERG current change (%, negative = inhibition) at 10uM [%] |
| --- | --- |
| CC(C)Cn1c(N)c(C(=O)COC(=O)CN2C(=O)C3CC=CCC3C2=O)c(=O)n(C)c1=O (centres unmarked) | -4.23 |
| Cc1ccc(-c2noc(CCC(=O)Nc3ccccc3N3CCN(C)CC3)n2)cc1 | -33.7 |
| O=C(Cc1cccc(F)c1F)NC1CCCN(Cc2ccc(Cl)cc2)C1 (centres unmarked) | -21.7 |
| Cc1ccc(NC(=O)c2cc(S(=O)(=O)N(C)C)ccc2N2CCCC2)cc1S(=O)(=O)N(C)C | -26.5 |
| Cc1ccc(SCC(=O)N2CCOCC2)cc1 | 4.71 |
| O=C(Nc1ccccc1-c1ccccc1)NC1CC2CCCC(C1)N2CCc1ccccc1 (centres unmarked) | -53.3 |
| CCCN1Cc2cccc(C(=O)NC(CC(=O)OCC)c3ccc(OC(C)C)cc3)c2C1=O (centres unmarked) | -37.6 |
| COc1ccc(-c2c3c(=O)n(C)c(=O)n(C)c3cn2-c2ccccc2O)cc1 | -9.54 |
| Cn1nc(C(F)(F)F)c(-c2ccc(Br)cc2)c1NC(=O)Nc1ccc(F)cc1F | 13 |
| NC(=O)c1c(NC(=O)C2c3ccccc3Oc3ccccc32)sc2c1CCCCC2 | 6.4 |
| O=[N+]([O-])c1cccc(S(=O)(=O)c2ccc(NCCOCCO)c([N+](=O)[O-])c2)c1 | -38.3 |
| COc1ccc(-c2cc(N)n(CCC#N)n2)c(OC)c1 | 4.12 |
| CCOc1ccc(C(=O)NNC(=O)CCNC(=O)c2ccco2)cc1OC | 12.9 |
| Cc1ccc2c(c1)N(C(=O)CCC(=O)NCCCN1CC(C)CC(C)C1)CCO2 (centres unmarked) | -56.2 |
| Cc1ccc2[nH]c3c(c2c1)CN(C(=O)CN1CCCCC1)CC3 | -31.8 |
| CC(=O)c1cn(-c2ccc(Cl)cc2)c(=O)n(Cc2ccc(Br)cc2)c1=O | -11.9 |
| COCCCn1c(SCCc2ccccc2)nc2cc(OC)c(OC)cc2c1=N | -12.7 |
| CCN(CC)c1ccc(/C=C(/C#N)C(=O)NC(C)C)o1 | -1.68 |
| Cc1cc(C)nc(-n2nc(C)cc2NC(=O)CN2CCCC2)n1 | -34.1 |
| CCn1c(SCC(N)=O)nnc1-c1ccc2c(c1)OCO2 | -0.333 |
| COCCN1Cc2cc3cc(C)ccc3nc2SC1=Nc1ccc(OC)cc1 | 7.73 |
| COc1cc(C(=O)N(C)CC2CCN(CCc3cccc(C(F)(F)F)c3)CC2)ccc1C | -78.8 |
| CCOc1c2ccc(C(=O)NCCCCc3ccccc3)cc2nn1CC | -14.1 |
| CN1CCc2c(C#N)c(N3CCCCC3)nc(N3CCOCC3)c2C1 | -24.8 |
| COc1ccc(OCCN2CCN(C(=O)c3ccc(OC)c(OC)c3)CC2)cc1 | -58.8 |
| Cc1ccc2[nH]c(=O)c(CN(CCCN3CCOCC3)C(=O)Nc3cccc(Cl)c3)cc2c1 | -32.4 |
